Measurements published in PubChem BioAssay (NCATS).
Results filed as inconclusive are left out. Active and inactive are the calls of the source. Unless noted, the call rests on the fitted dose curve; in most records, active means well fitted curve in the direction sought with a large enough effect; inconclusive means small, poorly fitted or top-dose-only effect, or another doubt; inactive means no such curve, though single readings can be large; an effect the other way counts as inactive or inconclusive.

Columns and labels:
[1] = biological target: Voltage-gated inwardly rectifying potassium channel KCNH2 (Homo sapiens) (UniProt Q12809); experiment: qHTS Assay for Small Molecule Inhibitors of the Human hERG Channel Activity (AID 588834);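 further: top concentration of the series differs between compounds; lower thallium flux fluorescence means stronger hERG block; nearly all actives have a fitted effect of over 50% in size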
Chain of Voltage-gated inwardly rectifying potassium channel KCNH2 (Homo sapiens) (Q12809 whole entry, looked up): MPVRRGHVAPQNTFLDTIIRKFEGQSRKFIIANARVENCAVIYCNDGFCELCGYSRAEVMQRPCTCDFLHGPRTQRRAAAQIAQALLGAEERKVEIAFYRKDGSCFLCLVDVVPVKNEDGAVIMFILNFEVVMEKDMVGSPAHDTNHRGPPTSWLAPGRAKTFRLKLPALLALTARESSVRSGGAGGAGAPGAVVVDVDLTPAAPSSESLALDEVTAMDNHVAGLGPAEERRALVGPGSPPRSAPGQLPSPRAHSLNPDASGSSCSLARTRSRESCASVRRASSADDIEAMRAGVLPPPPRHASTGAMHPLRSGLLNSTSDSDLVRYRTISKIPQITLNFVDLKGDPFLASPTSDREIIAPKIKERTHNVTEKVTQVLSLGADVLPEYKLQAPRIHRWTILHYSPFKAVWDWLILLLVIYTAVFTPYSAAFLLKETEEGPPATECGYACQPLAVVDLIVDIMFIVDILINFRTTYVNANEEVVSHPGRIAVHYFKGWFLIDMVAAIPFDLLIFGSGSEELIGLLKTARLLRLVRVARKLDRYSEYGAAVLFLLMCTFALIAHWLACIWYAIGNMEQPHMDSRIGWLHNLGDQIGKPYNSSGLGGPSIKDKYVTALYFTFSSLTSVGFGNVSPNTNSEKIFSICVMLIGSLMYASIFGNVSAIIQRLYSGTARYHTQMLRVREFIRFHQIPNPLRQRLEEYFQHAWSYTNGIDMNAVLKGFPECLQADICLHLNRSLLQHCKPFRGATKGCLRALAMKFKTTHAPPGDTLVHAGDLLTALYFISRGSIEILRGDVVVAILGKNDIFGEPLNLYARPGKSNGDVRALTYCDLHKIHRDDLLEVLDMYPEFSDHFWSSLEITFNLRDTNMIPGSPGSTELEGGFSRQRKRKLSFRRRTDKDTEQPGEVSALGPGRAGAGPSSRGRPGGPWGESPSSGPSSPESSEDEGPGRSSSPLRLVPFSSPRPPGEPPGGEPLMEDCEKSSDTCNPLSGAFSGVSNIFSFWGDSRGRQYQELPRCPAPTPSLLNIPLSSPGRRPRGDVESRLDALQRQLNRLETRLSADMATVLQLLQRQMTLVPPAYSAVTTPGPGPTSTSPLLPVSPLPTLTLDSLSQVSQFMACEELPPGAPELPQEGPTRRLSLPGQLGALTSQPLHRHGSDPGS
Procedure, shortened: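 Blockade is seen as reduced FluxOR thallium-flux fluorescence in U2OS cells expressing hERG from a BacMam construct, in Opti-MEM with 2% FCS. Concentration-response data fitted to the Hill equation for AC50.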

[2] = S16 Schwann cell viability assay (CellTiter-Glo assay) (AID 624031);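 further: cellular ATP luminescence as a viability measure; series mostly up to about 58 µM; nearly all actives have a fitted effect of over 70% in size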
Procedure, shortened: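 CellTiter-Glo ATP luminescence counter-screen in untransfected S16 rat Schwann cells, 24h compound exposure at 37 degree Celsius after overnight seeding (500-750 cells/well); response scaled between cell-free wells and DMSO (0% activity), curves classed by r2 and magnitude.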

[3] = S16 Schwann cell PMP22 intronic element firefly luciferase assay (AID 624032); further: series mostly up to about 58 µM; nearly all actives have a fitted effect of over 30% in size
Procedure, shortened: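 Rat S16 Schwann cells stably carrying firefly luciferase driven by a PMP22 intronic element, in 10% FBS, treated 24 h at 37 C. ONE-Glo luminescence normalized to PTC124 control and DMSO (0%); curves classed by r2, magnitude and activity.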

[4] = S16 Schwann cell PMP22 intronic element beta-lactamase assay (AID 624044; calls by dose curve; further: nearly all actives have a fitted effect of over 15% in size)
Procedure, shortened: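 Rat S16 Schwann cells with beta-Lac driven by a PMP22 intronic element, compound-treated 24 h at 37 °C. LiveBLAzer FRET B/G read: 460 nm normalized to potassium clavulanate vs DMSO; 535 nm FRET as viability; concentration-effect curves classified.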

[5] = biological target: Luciferin 4-monooxygenase (Photinus pyralis) (UniProt P08659); experiment: Biochemical firefly luciferase enzyme assay for NPC (AID 624030);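 further: purified P. pyralis luciferase at 10 nM with luciferin and ATP substrate; series mostly up to about 59 µM; nearly all actives have a fitted effect of over 70% in size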
Chain of Luciferin 4-monooxygenase (Photinus pyralis) (P08659 whole entry, looked up): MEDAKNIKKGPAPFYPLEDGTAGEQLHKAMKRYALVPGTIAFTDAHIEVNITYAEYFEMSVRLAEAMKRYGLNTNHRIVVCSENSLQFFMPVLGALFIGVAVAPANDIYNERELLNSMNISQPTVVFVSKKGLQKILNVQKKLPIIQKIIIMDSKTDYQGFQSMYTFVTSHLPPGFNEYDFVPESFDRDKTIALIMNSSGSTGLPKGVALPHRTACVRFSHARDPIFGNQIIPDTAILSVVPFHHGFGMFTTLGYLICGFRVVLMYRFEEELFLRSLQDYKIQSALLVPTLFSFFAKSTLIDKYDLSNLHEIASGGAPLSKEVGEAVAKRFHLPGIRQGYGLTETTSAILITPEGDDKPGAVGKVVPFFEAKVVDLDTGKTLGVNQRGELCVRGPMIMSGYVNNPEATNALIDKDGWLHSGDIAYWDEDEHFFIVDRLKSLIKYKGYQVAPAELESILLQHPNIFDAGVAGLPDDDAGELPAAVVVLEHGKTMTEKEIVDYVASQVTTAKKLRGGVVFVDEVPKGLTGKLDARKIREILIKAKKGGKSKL
Procedure, shortened: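 Purified P. pyralis luciferase at 10 nM in 50 mM Tris Acetate (final), luminescence read within 5 minutes of enzyme addition to compounds. Activity normalised to PTC124 versus DMSO; concentration-response curves classed by r2, magnitude and activity.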

Measured: Potency

NCc1ccc(S(N)(=O)=O)cc1
not listed: [5]
inactive: all other assays above

CC1CCN(CCCC(=O)c2ccc(F)cc2)CC1
inactive: [5] | [3]

CC(=O)N[C@@H](Cc1ccc(O)cc1)C(=O)O
inactive: [1] | [2] | [3]

NNc1nnc(NN)c2ccccc12
not listed: [5]
inactive: all other assays above
